In ChEMBL document CHEMBL3988442, “University of Dundee, Small-Polar-MMV Screening Library” (2021):

target: T1, Arginase-2, mitochondrial (Homo sapiens) (UniProt P78540); test: in vitro enzyme assay to detect the production of urea directly proportional to the activity of Arginase II; type: functional; set-up: scale not given: in the data most compounds retested in dose-response had high values; conditions: 30 µM
T1 sequence (whole entry): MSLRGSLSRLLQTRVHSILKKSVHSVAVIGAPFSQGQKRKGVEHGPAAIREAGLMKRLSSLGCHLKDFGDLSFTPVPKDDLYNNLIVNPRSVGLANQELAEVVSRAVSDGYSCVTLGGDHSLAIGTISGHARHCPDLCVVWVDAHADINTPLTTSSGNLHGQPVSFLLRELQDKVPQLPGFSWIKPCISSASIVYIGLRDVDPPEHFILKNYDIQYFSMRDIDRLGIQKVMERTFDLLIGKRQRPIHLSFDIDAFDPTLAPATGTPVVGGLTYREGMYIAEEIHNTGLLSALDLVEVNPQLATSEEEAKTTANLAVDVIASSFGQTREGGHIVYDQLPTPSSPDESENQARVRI

**Q.** `COCCC(=O)NCC1COc2cc(OC)ccc2C1` (centres undefined) was tested. Which Percent Effect did it give?
**A.** 5.95%

**Q.** With `Cc1ncsc1C(=O)N1CCCC(c2nccn2Cc2cscn2)C1` (centres undefined) as the molecule, how does the Percent Effect read?
**A.** 10.3%

**Q.** How did the Percent Effect turn out when `O=C(O)C1CCN(C(=O)Cn2ccc3c(Cl)cccc32)CC1` was run?
**A.** 10.3%

**Q.** For `COc1ccc(OCC(O)CN2CCN(c3nccs3)CC2)cc1` (centres undefined), which Percent Effect is on record?
**A.** -8.11%

**Q.** For `O=C(NCc1ccccn1)[C@]12COC[C@H]1CN(Cc1ccccc1F)C2`, which Percent Effect is on record?
**A.** 4.87%

**Q.** With `Cc1nsc(N2CCCN(C(=O)NCc3cc(C)on3)CC2)n1` as the molecule, how does the Percent Effect read?
**A.** 8.11%

**Q.** With `O=C(NC1CC1)[C@@H]1CCO[C@@H]2CCN(CCc3ccccc3)C[C@@H]21` as the molecule, how does the Percent Effect read?
**A.** 10.3%

**Q.** `Cc1cnc(C(=O)N2CCCC(c3nccn3Cc3cscn3)C2)cn1` (centres undefined) was tested. Which Percent Effect did it give?
**A.** -5.95%

**Q.** `CCc1cc(CNC(=O)N2CCN(c3nc(C)c(C)s3)CC2)on1` was tested. Which Percent Effect did it give?
**A.** 3.78%

**Q.** Which Percent Effect does the source give for `Cc1nc(NCC2CC2)nc2c1COCC21CCN(S(=O)(=O)C2CC2)C1` (centres undefined) here?
**A.** 7.03%

**Q.** `CC(C)CS(=O)(=O)CC(=O)N1CCCC1c1noc(C2CC2)n1` (centres undefined) was tested. Which Percent Effect did it give?
**A.** 5.95%

**Q.** How did the Percent Effect turn out when `O=C(COC1CCCC1)N1CCCC1c1noc(C2CC2)n1` (centres undefined) was run?
**A.** 5.95%

**Q.** For `Cc1ccc(-c2nc(CN3CC(n4nc(C)cc4C)C3)no2)cc1`, which Percent Effect is on record?
**A.** 3.78%

**Q.** `CC1=Nc2c(c(=O)[nH]n2C2CCCC2)C(c2cccnc2)S1` (centres undefined) was tested. Which Percent Effect did it give?
**A.** 7.03%

**Q.** How did the Percent Effect turn out when `Cn1cc(CN2C[C@@H]3COC[C@]3(C(=O)NCc3cccs3)C2)cn1` was run?
**A.** 4.87%

**Q.** `Cc1nnsc1C(=O)N1CCCC(c2nccn2Cc2cscn2)C1` (centres undefined) was tested. Which Percent Effect did it give?
**A.** -2.7%

**Q.** With `CC(=O)N[C@@H](C)C(=O)NCc1cccnc1Oc1ccccc1F` as the molecule, how does the Percent Effect read?
**A.** 2.7%

**Q.** Which Percent Effect does the source give for `Cc1nc(N2CCN(C(=O)NCc3cscn3)CC2)sc1C` here?
**A.** 5.95%

**Q.** How did the Percent Effect turn out when `CC(C)(C)n1cc(NC(=O)C2CN(Cc3ccccc3)CCO2)cn1` (centres undefined) was run?
**A.** 0.54%

**Q.** For `Cc1ccc(CCNC(=O)N2CCC(Cc3cnn(C)c3)C2)cn1` (centres undefined), which Percent Effect is on record?
**A.** 7.03%

**Q.** `CC(C)CN1CCC(NC(=O)c2ccc(F)cc2F)CC1` was tested. Which Percent Effect did it give?
**A.** 7.03%

**Q.** How did the Percent Effect turn out when `O=C(Cn1ccc2c(Cl)cccc21)N1CCCC1` was run?
**A.** 8.11%

**Q.** How did the Percent Effect turn out when `CNC(=O)[C@@H]1CCO[C@@H]2CCN(CCc3ccccc3)C[C@H]21` was run?
**A.** 8.11%

**Q.** `O=c1[nH]c2c(c(=O)n1C1CCCCC1)CCC2NCc1ccccc1` (centres undefined) was tested. Which Percent Effect did it give?
**A.** 9.19%

**Q.** Which Percent Effect does the source give for `COc1ccccc1Oc1ncccc1CNC(=O)[C@H](N)CC(C)(C)C` here?
**A.** 10.3%

**Q.** For `Fc1ccc(CNCc2nnc3n2CC(C(F)(F)F)CC3)cc1` (centres undefined), which Percent Effect is on record?
**A.** -13.5%

**Q.** With `CCOc1cccc(C(=O)N(CCC#N)Cc2ccccn2)c1` as the molecule, how does the Percent Effect read?
**A.** 13.5%

**Q.** `CCC(C(=O)NCc1ccncc1)N(c1ccc(F)cc1)S(C)(=O)=O` (centres undefined) was tested. Which Percent Effect did it give?
**A.** 8.11%

**Q.** How did the Percent Effect turn out when `O=C(NCCO)c1coc(CN2CCN(c3ccccc3F)CC2)n1` was run?
**A.** -8.11%

**Q.** How did the Percent Effect turn out when `COc1cccc(C(=O)N2C[C@@H](C(=O)O)[C@H](c3ccccc3C)C2)c1` was run?
**A.** 5.95%

**Q.** `Cn1cc(CC2CCN(C(=O)NCCCc3ccc(O)cc3)C2)cn1` (centres undefined) was tested. Which Percent Effect did it give?
**A.** 7.03%

**Q.** Which Percent Effect does the source give for `Cc1nc(NCC2CC2)nc2c1COCC21CCN(CC(=O)N(C)C)C1` (centres undefined) here?
**A.** 4.87%

**Q.** For `Nc1ccc(C(=O)N2CCCC(c3nccn3Cc3cscn3)C2)cn1` (centres undefined), which Percent Effect is on record?
**A.** 5.95%

**Q.** For `CC1CCN(S(=O)(=O)c2cccn(CC(=O)NC(C)(C)C)c2=O)CC1`, which Percent Effect is on record?
**A.** 8.11%

**Q.** For `Cc1ccc([C@@H]2CN(S(=O)(=O)c3ccccc3)C[C@H]2N(C)C)cc1`, which Percent Effect is on record?
**A.** 3.78%

**Q.** For `COc1ccc2c(c1)OCC(CNC(=O)c1cc(C(C)C)on1)C2` (centres undefined), which Percent Effect is on record?
**A.** 2.7%

**Q.** For `CN(C)c1ncccc1CNC(=O)N(Cc1ccccc1F)C1CC1`, which Percent Effect is on record?
**A.** 8.11%

**Q.** Which Percent Effect does the source give for `CCC(C(=O)NCc1ccncc1)N(c1ccccc1)S(C)(=O)=O` (centres undefined) here?
**A.** 5.95%

**Q.** Which Percent Effect does the source give for `CC(C)CN1CCC(NC(=O)c2ccc(F)cc2Cl)CC1` here?
**A.** 5.95%
